Assay outcomes from PubChem.
The list is not random: actives were taken first. Their share in the collection is about 6%.
DRD3 agonist: activates the human D3 dopamine receptor | 410,000 tested, 0.58% active | AID 652048 | max activation, % | P35462 | D3R DiscoveRx beta-arrestin cells, luminescence, 90 min; in the data active = max activation above about 30%; note: 0% is about no effect
Target sequence (P35462 whole entry, looked up): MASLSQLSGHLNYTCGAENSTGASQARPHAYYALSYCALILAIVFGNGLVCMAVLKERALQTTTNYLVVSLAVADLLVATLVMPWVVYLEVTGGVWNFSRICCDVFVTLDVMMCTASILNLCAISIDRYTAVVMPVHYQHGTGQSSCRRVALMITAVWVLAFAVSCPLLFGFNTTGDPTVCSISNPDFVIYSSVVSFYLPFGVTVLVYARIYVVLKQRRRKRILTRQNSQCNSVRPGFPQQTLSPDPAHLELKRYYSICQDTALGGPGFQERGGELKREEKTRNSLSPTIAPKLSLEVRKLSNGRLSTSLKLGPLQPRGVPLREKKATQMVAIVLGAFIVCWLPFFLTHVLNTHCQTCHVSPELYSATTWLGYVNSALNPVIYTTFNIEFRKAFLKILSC
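Cells at 1500/well, incubated overnight, then treated with pinned compounds (dopamine as control) for 90 min at 37 degrees C. DiscoveRx reagent added for 30 - 60 minutes at room temperature; luminescence read.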
D1 PAM: potentiators of human D1 dopamine receptor; AID 504651; potentiation, % at 10 µM; P21728; 360,000 tested, 0.036% active; HEK293 TREx D1 cells, calcium flux, dopamine EC20 potentiation; in the data active = potentiation above about 30%; note: 0% is about no effect
DRD3 antagonist: antagonists of human D3 dopamine receptor | P35462 | D3R cells, DiscoveRx beta-arrestin luminescence, antagonist mode; stronger effect = lower value | max response, negative = inhibition, % | 360,000 tested, 2.5% active | AID 652054; in the data active = max response below about -50%; inconclusive = no clear call, values can overlap the other calls; note: % is set by controls: 0 for no effect and ±100 for the full control effect
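Cells expressing the human receptor were seeded at 1500 cells/well, incubated overnight at 37 degrees C in 5% CO2, then exposed to library compounds with dopamine controls for 90 minutes at 37 degrees C before luminescent detection.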
D1 agonist: agonists of human D1 dopamine receptor | P21728 | HEK293 T-REx D1 cells, calcium flux, agonist mode | activation, % at 2 µM | 360,000 tested, 1% active; in the data active = activation above about 30%; note: 0% is about no effect
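Inducible HEK293 T-REx D1 cells, force-coupled to calcium signalling, were plated at 4000 cells/well with tetracycline and held overnight at 30 C. After no-wash calcium dye loading, compound-evoked calcium rise over 180 s flagged agonists.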
D1 antag: blocks dopamine activation of the human D1 receptor | P21728 | HEK293 TREx D1 cells, calcium flux, dopamine EC80; stronger effect = lower value | activity change, negative = inhibition, % at 10 µM | 360,000 tested, 3.2% active; in the data active = activity change below about -30%; note: % is set by controls: 0 for no effect and ±100 for the full control effect
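Inducible Hek293 Trex D1 cells (tetracycline, overnight, 30 C). Calcium dye 30–90 min RT. Antagonist mode: EC80 dopamine added after 180 s compound read.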
An asterisk follows results filed as active; ? = inconclusive; . = no result shown; ! = not confirmed by another sample.

SMILES	DRD3 agonist	D1 PAM	DRD3 antagonist	D1 agonist	D1 antag
Cc1ccc(S(=O)(=O)N2CCN(C(=O)COC(=O)CCOc3cc(C)ccc3C)CC2)cc1	3	-6	16	27	-17
COc1ccc(S(=O)(=O)Nc2ccc3c(c2)n(C)c(=O)n3C)cc1C	-2	.	2	11	3
COc1cccc(C2CC(=O)Nc3c2c(=O)n(C)c2nc4ccccc4n32)c1 (stereo not drawn)	-2	-5	.	-1	-6
COc1ccc(NC(=O)CSc2oc(-c3cccs3)nc2S(=O)(=O)c2ccccc2)c(OC)c1	59*	0	.	6	0
CCOC(=O)c1ccc(NC(=S)N2CCN(C)CC2)cc1	-7	0	3	7	-6
CC1CCN(S(=O)(=O)c2cn(C)c(=O)n(C)c2=O)CC1	1	-10	0	-2	-61*
COc1ccc(-c2n[nH]c3c2C(c2ccc(Cl)cc2Cl)NC3=O)cc1 (stereo not drawn)	7	10	.	-1	19
CN1CCc2c(sc(NC(=O)Cc3ccc(F)cc3)c2C(N)=O)C1	-3	2	-51*	4	12
Cc1cc(C)n(CCN(C)C(=O)c2cc(COc3c(F)cccc3F)on2)n1	3	-1	-3	-1	-50*
CC1C/C(=N/N2C(=O)CSC2=S)CC(C)(C)C1 (stereo not drawn)	-7	-8	-63*	8	19
Cc1ccc(N2C(=O)CSC23C(=O)N(CC(=O)NCc2ccccc2)c2ccccc23)cc1C (stereo not drawn)	-6	0	.	3	-9
CC(=O)C1CCN(Cc2ccccc2)CC1	-5	-5	13	5	6
Cc1ccc(-n2ncc3c(NC4CCCCC4)ncnc32)cc1	3	-2	.	-3	3
Cc1cccc(C(=O)NCCN2CCCC2)c1	-6	3	-66*	0	-1
Cc1ccccc1C1CCCN(C(=O)c2cc(COc3c(F)cccc3F)on2)C1 (stereo not drawn)	3	-6	6	16	-33*
OCc1cn(Cc2ccc(O)c3ncccc23)cn1	.	17	.	6	19
COC(=O)c1ccc(CN2C(=O)c3ccccc3C2=O)cc1	3	2	13	1	4
CCNC(=S)NNC(=O)c1cc(CC(C)C)nc2ccccc12	-1	-1	-21	2	-46*
O=c1[nH]c(SCCOc2ccccc2F)nc2ccccc12	9	-8	1	0	-24
Cc1cc(C)c2sc(N(CCCN(C)C)C(=O)c3ccc(Br)s3)nc2c1	-7	-6	-20	6	-3
O=C(N/N=C/c1ccc(-c2ccc([N+](=O)[O-])cc2)o1)c1cccnc1	6	-4	-9	4	-42*
CCN(Cc1ccccc1)Cc1nnnn1Cc1ccccc1	1	2	-3	3	-73*
O=C(NCc1cccnc1)c1cccc2c1C(=O)N(C1CCCCC1)C2	2	-6	7	-1	-58*
C[C@@H](NCCCc1cccc(C(F)(F)F)c1)c1cccc2ccccc12	-16	.	.	.	.
CCOc1ccc(NC(=O)Cn2nc(Cc3cccnc3)c3ccccc3c2=O)cc1	-7	2	.	-1	2
SMILES	DRD3 agonist	D1 PAM	DRD3 antagonist	D1 agonist	D1 antag
Cc1ccc(NC(=O)Cc2noc3ccccc23)nc1	0	0	-5	2	-32*
Cc1cc(C)c(NC(=O)Cc2csc(C)n2)c(Cl)c1	6	-1	.	0	12
O=C(NCCCN1CCN(c2cccc(Cl)c2)CC1)c1nc(-c2ccncc2)no1	3	-9	-64*	-1	-13
C/C=C(\C)CN1CCN(c2ccc(C)cc2)CC1	-16	-8	-79*	2	-9
COC(=O)c1cc(S(=O)(=O)NCCN2CCN(c3ccccc3F)CC2)c[nH]1	1	-11	?	4	-43*
CC(=O)Nc1cc(C(N)=O)c(Cl)cc1Cl	0	-9	-11	2	-31*
CCOc1ccc(S(=O)(=O)Nc2cccc(C(=O)NCC(c3ccccc3)N(C)C)c2)cc1 (stereo not drawn)	-17	2	-68*	35*	8
CC1=C(C(=O)Nc2ccc(Cl)cc2)C(c2cccs2)n2nc(SCc3cccc(C)c3)nc2N1 (stereo not drawn)	3	12	.	7	-5
CCNC(=O)C(=O)NCCC1CCCCN1S(=O)(=O)c1cccs1 (stereo not drawn)	-10	-2	-54*	1	5
CCC1=C(OC(=O)N(CC)CC)N2C(=O)OC(=NCc3ccccc3)[C@]2(C)[C@H]2C1=CC[C@H]1C(=O)N(CC)C(=O)[C@H]12	-3	-8	6	1	-35*
Cc1nn(CC(=O)NCC(C)c2ccccc2)c(=O)c2cc3ccccc3n12 (stereo not drawn)	4	-3	.	-1	26
Cc1ccc(O)c(NC(=O)c2ccc(Br)c(S(=O)(=O)N3CCCCC3)c2)c1	-9	-2	.	14	-58*
CCC(CC)c1nn2c(=O)cc(COc3ccc(NC(=O)c4ccccc4Cl)cc3)nc2s1	4	-2	.	2	-3
CCc1nn2c(=O)cc(COC(=O)Cc3ccccc3)nc2s1	9	-3	.	3	-4
COc1ccc2nc(N3CCCC3)c(C#N)cc2c1	2	-7	24	41*	-12
C=CCN1C(=O)S/C(=C/c2ccc(Sc3nc4ccccc4[nH]3)o2)C1=O	51*	-3	38	15	-28
O=C(O)CN1C(=O)/C(=C\c2ccccc2OCc2ccc(Cl)cc2Cl)SC1=S	-7	-12	4	35*	8
COc1ccccc1NC(=O)Cn1c(=O)n(-c2ccc(C)cc2)c(=O)c2c1cnn2C	-13	1	.	1	4
Cc1cc(C)n(C(C)CC(=O)Nc2ccc(C)c(F)c2)n1 (stereo not drawn)	-16	-4	.	1	1
O=C(CN1C(=O)C2C3CCC(C3)C2C1=O)OCC(=O)c1cccc([N+](=O)[O-])c1 (stereo not drawn)	-8	-6	3	14	-33*
CC(CNC(=O)C1CCN(C(=O)N2CCOc3ccc(Cl)cc32)CC1)c1ccccc1 (stereo not drawn)	2	1	.	0	9
CN(C(=O)COC(=O)COc1ccc2c(c1)CCC2)c1c(N)n(Cc2ccccc2)c(=O)[nH]c1=O	23	-6	2	1	-31*
CCCNC(=O)C1CC(c2ccc(C(F)(F)F)cc2)=NO1 (stereo not drawn)	38*	-5	-14	16	-3
CCc1ccc(-c2cc(C)no2)cc1S(=O)(=O)NCc1ccc(OC)c(OC)c1	-3	7	0	2	-9
CC(C)(C)CN1CCNC[C@H]1Cc1cccc2ccccc12	5	1	-4	18	4
CC1=C/C(=C(/c2ccc(O)c(C)c2)c2ccccc2S(=O)(=O)O)C=CC1=O	-19	-2	-56*	4	0
COc1cccc(NC(=O)C2CCN(S(=O)(=O)c3ccc(N4CCCC4=O)cc3)CC2)c1	5	.	22	.	.
S=C(NCCc1ccccc1)NC1CC2CCC(C1)N2Cc1ccccc1 (stereo not drawn)	-14	-5	-74*	39*	-66*
COC(=O)c1ccccc1NC(=O)NC1CCN(Cc2ccccc2)CC1	-33	-3	-93*	5	-1
Cc1cc(C)c(NC(=O)Cn2nnc(C(=O)Nc3ccc(F)cc3F)c2N)c(C)c1	4	0	20	3	-68*!
